# Compound activity: PubChem, National Center for Advancing Translational Sciences (NCATS)
# NS1 function inh = qHTS Assay for Inhibitors of Influenza NS1 Protein Function; Potency, µM (series often up to 46.1 µM), inactives show top-dose activity, positive = more growth; 270,000 compounds, 0.4% hits; also: potency is read from the fitted curve at half-maximal effect; actives are rising curves; nearly all actives have a fitted effect of over 50% in size
#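 Compounds were scored for reversing the slow growth caused by influenza A NS1 in S. cerevisiae, measured by optical density at 600 nm. Assay medium contained 2% galactose at pH 6.0; NS1-free yeast of the same strain were the positive control.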
# RE007 growth inh = qHTS Assay for Inhibitors of the HIV-1 protein Vpr; S. pombe RE007 Vpr strain, BacTiter-Glo ATP luminescence, 24 h; Potency, µM (top dose mostly 92.2 µM), without a hit: at the highest dose activity change, negative = less growth, usual class: inhibitors; 360,000 compounds, 0.21% hits; active = well fitted falling curve with a large enough effect; inconclusive = small, poorly fitted or top-dose-only effect; inactive = no such curve, though single readings can be large or run the other way; also: potency is read from the fitted curve at half-maximal effect; % is scaled to controls: 0 for no effect and ±100 for the full control effect; nearly all actives have a fitted effect of over 50% in size
#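 Fission yeast RE007 carrying one integrated HIV-1 vpr copy, seeded at OD 0.01 in PMG+AL medium with 23 nL pinned compound. Grown 24 h at 30 degrees; viability read by BacTiter-Glo luminescence after 5 min.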
# LmPK inh = qHTS Assay for Inhibitors of Leishmania Mexicana Pyruvate Kinase (LmPK). Q27686. AID 1721, 2009. Potency, µM (doses to about 57.5 µM), inactives show at the top dose activity change, negative = inhibition, actives largely listed as inhibitors. purified LmPK, Kinase-Glo ATP luminescence, 1 h. 290,000 compounds, 0.37% hits; active = well fitted curve in the direction sought with a large enough effect; inconclusive = small, poorly fitted or top-dose-only effect, or another doubt; inactive = no such curve, though single readings can be large; an effect the other way counts as inactive or inconclusive; also: potency is read from the fitted curve at half-maximal effect; % is scaled to controls: 0 for no effect and ±100 for the full control effect
# Target sequence (Q27686 whole entry, looked up): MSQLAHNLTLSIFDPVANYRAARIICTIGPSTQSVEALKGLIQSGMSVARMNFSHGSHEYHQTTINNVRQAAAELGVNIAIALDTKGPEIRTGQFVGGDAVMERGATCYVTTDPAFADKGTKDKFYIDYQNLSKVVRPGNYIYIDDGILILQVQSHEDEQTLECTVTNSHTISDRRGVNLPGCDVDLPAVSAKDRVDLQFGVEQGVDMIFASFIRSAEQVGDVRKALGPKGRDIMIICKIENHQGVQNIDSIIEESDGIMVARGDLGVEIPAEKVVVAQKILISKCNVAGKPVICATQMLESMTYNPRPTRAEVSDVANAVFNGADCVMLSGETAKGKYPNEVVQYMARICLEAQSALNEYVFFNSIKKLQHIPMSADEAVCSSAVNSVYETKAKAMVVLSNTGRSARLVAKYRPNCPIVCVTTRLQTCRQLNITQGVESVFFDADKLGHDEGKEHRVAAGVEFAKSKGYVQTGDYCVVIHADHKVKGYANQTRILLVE
#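 Kinase-Glo luminescence read after 1 h RT reaction of 0.1 nM LmPK with 0.5 mM PEP and 0.1 mM ADP. Activity scaled between uninhibited and enzyme-free controls.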
# TbPYK inhibitor = qHTS of Trypanosoma Brucei Inhibitors. TbPYK enzyme, Kinase-Glo Plus ATP luminescence, 45 min. pyruvate kinase (Trypanosoma brucei), Q57TT1. Potency, µM (series often up to 76.8 µM), for the others: at the top dose activity, negative = inhibition, hits mostly inhibitors. 410,000 compounds, 0.12% hits; active = well fitted curve in the direction sought with a large enough effect; inconclusive = small, poorly fitted or top-dose-only effect, or another doubt; inactive = no such curve, though single readings can be large; an effect the other way counts as inactive or inconclusive; also: potency is read from the fitted curve at half-maximal effect; % is scaled to controls: 0 for no effect and ±100 for the full control effect; nearly all actives have a fitted effect of over 50% in size
#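 Glycolytic pyruvate kinase of T. brucei was incubated with substrate, test compound and 130 uM ADP for 45 minutes at room temperature. Luminescent Kinase-Glo Plus signal was measured after 10 minutes.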
# Flu NS1 inh = Assay for Inhibitors of Influenza NS1 Protein Function: Hit Validation; 1,400 tested, under 10 active; shares compounds with NS1 function inh; activity change, negative = inhibition, % at 32.9 µM; influenza NS1 function cell assay, 15-point titration; also: 0% is about no effect
# PR8 titer = Assay for Inhibitors of Influenza NS1 Protein Function: Influenza virus replication assay in MDCK cells infected with virus A/PR/8/34. shares compounds with NS1 function inh. MDCK infected influenza A/PR/8/34, virus titer TCID50; active compounds read low. virus titer (log TCID50), log10 TCID50 at 5 µM. 95 compounds, 30% hits. AID 504647, 2011; call rule not given here
# Active calls of the source: *; ? = inconclusive; . = no result shown; ! = not confirmed by another sample; [ ] = dose if it differs, or a comment. Shown are actives, neighbours in structure and some others; about 0.77% of the full set was active somewhere. Unless noted, calls follow the shape of the full dose curve.
SMILES,NS1 function inh,RE007 growth inh,LmPK inh,TbPYK inhibitor,Flu NS1 inh,others
CCOC(=O)C1CCCN(C(=O)C2CCN(S(=O)(=O)c3ccc4ccccc4c3)CC2)C1 (stereo not drawn),-25%,0%,-4%,-14%,.,
CCOC(=O)CN1CC23C=CC(O2)C(C(=O)Nc2ccc(OC)cc2OC)C3C1=O (stereo not drawn),3.2µM*,7%,1%,-7%,-2,
COc1ccc(OC2C(=O)N(c3ccc(C)c(C)c3)C2c2ccc(OC)c(OC)c2)cc1 (stereo not drawn),?,-14%,2%,6%,.,
CCc1nc2cccnc2n1-c1ccc(CC(=O)Nc2cccc(C)c2C)cc1,.,.,.,2%,.,
CCN(CC)C(=O)[C@H]1C[C@H](CC(=O)NCCC2=CCCCC2)C(=O)N2CCc3c([nH]c4ccc(Cl)cc34)[C@]12C,.,11%,.,-3%,.,
Cc1c(NC(=O)c2ccc(N3CCCC3)c([N+](=O)[O-])c2)cccc1-c1nc2ccccc2s1,2µM*,13%,5%,2%,11,
C#CCn1c(=NC(=O)c2ccc(S(=O)(=O)N3CCCc4ccccc43)cc2)sc2cc(S(N)(=O)=O)ccc21,11µM*,-4%,2%,0%,18,
C=CCn1c(SCC2=C(C(=O)OCC)C(C)NC(=O)N2)nnc1C1CCCCC1 (stereo not drawn),11µM*,13%,-1%,-4%,-10,PR8 titer=8
Cc1ccc(-n2c(Cc3cccn3C)nnc2SCC(=O)N2CCc3ccccc32)cc1,7.9µM*,-4%,5%,-1%,-19,
Cc1ccnc(OC(C(=O)O)C(OCc2ccccc2)(c2ccccc2)c2ccc(C(F)(F)F)cc2)n1 (stereo not drawn),?,-6%,1%,2%,28,
CN(/N=C\c1ccc(O)c(O)c1)c1nc(-c2ccccc2)cc(-c2ccccc2)n1,8.9µM*,-12%,0%,-13%,?,
O=C1OCCN1C(=O)[C@H]1[C@H](c2ccc([N+](=O)[O-])cc2)C(c2cccc(Cl)c2)=NN1c1ccccc1,22µM*,-10%,-2%,-3%,28,
O=C1CC(N2CCC(O)CC2)C(=O)N1c1ccc(Br)cc1 (stereo not drawn),-185%,?,0%,-6%,.,
COc1cc2cc(C(c3nnnn3C(C)(C)C)N3CCc4ccccc4C3)c(=O)[nH]c2cc1OC (stereo not drawn),-25%,-3%,1%,-6%,.,
Cc1ccccc1C(=O)N1CCc2cc(-c3nc(NC(=O)Cc4ccc5c(c4)OCO5)sc3C)ccc21,?,-1%,1%,1%,1,
Cc1ccc2nc(-c3cccc(S(=O)(=O)N4CCCC4)c3)cn2c1,?,1%,10%,1%,2,
Cc1cc(Nc2ccccc2C(=O)O)ccc1Cl,.,.,.,-6%,.,
Cc1cc(C)nc(OC(C(=O)O)C(OCCC(C)C)(c2ccccc2)c2ccccc2)n1 (stereo not drawn),2.5µM*,3%,-3%,-11%,20,
COc1ccc(C(CC(=O)Nc2ccc(F)c(Cl)c2)N2Cc3ccccc3C2=O)cc1OC (stereo not drawn),.,.,.,1%,.,
OC(Cc1nc2ccccc2[nH]1)c1ccccc1Cl (stereo not drawn),0.28µM*,-17%,-4%,1%,-29,
C=CC(=O)O,.,.,.,-2%,.,
CCOc1ccc(C(C#N)N2CCOCC2)cc1OC (stereo not drawn),16µM*,-9%,7%,-7%,?,
C(=N\N1CCN(Cc2cccc3ccccc23)CC1)/c1cccnc1,10µM*,0%,8%,7%,-5,
Nc1cc(N)nc(SCC(=O)Nc2ccc3c(c2)OCCCO3)n1,1.8µM*,-2%,1%,-4%,8,
CC1(OC(=O)C2CCCC2)C(=O)C=C2C=C(c3ccsc3)N(c3cccc(C#N)c3)C=C2C1=O (stereo not drawn),.,.,-2%[11.5 µM],.,.,
SMILES,NS1 function inh,RE007 growth inh,LmPK inh,TbPYK inhibitor,Flu NS1 inh,others
CC1CCc2cc(F)ccc2N1C(=O)CSc1nnc2c(n1)[nH]c1ccc(F)cc12 (stereo not drawn),?,-10%,5%,8%,3,
O=C(COc1ccc(Cl)cc1Cl)NC(=S)N1CCCc2ccccc21,10µM*,-1%,3%,?,?,
CN1C[C@H](CO)C=C2c3cccc4[nH]cc(c34)C[C@H]21,12%,-10%,4%,-4%,.,
CCOC(=O)C1=C(C)NC2=C(C(=O)CCC2)C1c1cn(Cc2ccc(Cl)cc2Cl)nc1-c1ccccc1 (stereo not drawn),?,6%,3%,1%,2,PR8 titer=8
O=C(NCc1ccccc1)c1ccc(CN2CCOCC2)cc1,?,-1%,-3%,-1%,-1,
Cc1ccc2c(c1C)NC(=O)CC2c1ccc(Cl)cc1Cl (stereo not drawn),.,.,.,0%,.,
S=C1SCN(Cc2cccs2)CN1Cc1cccs1,.,-17%,.,0%,.,
FC(F)(F)c1cccc(NC(=S)N2CCN(c3cccc(C(F)(F)F)c3)CC2)c1,?,2%,4%,-4%,31,
NNC(=O)c1oc2nc(-c3ccccc3)cc(-c3ccccc3)c2c1N,10µM*,-10%,-2%,1%,23,
COc1ccc2ccccc2c1/C=N/O,-10%,-14%,-1%,7%,.,
O=[N+]([O-])c1ccc(NN=Cc2cccc(O)c2)nc1,.,8%,.,-4%,.,
CC(NCc1ccc(S(N)(=O)=O)cc1)C(=O)N1c2ccccc2CC1C (stereo not drawn),7.9µM*,6%,-7%,15%,3,
S=c1[nH]nc(-c2ccco2)n1/N=C/c1ccccc1Cl,5%,4%,-8%,?,.,
COC(=O)c1ccc(OC)c(CN2C(=O)N(c3ccc(C(C)=O)cc3)S(=O)(=O)c3ccccc32)c1,.,.,.,1%,.,
CC(C)(C)C1CCc2onc(C(=O)Nc3ccc(F)cc3F)c2C1 (stereo not drawn),?,-3%,-4%,-15%,?,
O=C(CSc1ncnc2ccccc12)Nc1cccc(S(=O)(=O)N2CCOCC2)c1,.,1%,1%,4%,.,
CO[C@@H]([CH2][Hg])CN1C(=O)c2ccccc2S1(=O)=O.Cn1c(=O)c2nc[nH]c2n(C)c1=O,-10%,.,.,.,.,
O=C(O)CC(c1cccc2ccccc12)N1Cc2ccccc2C1=O (stereo not drawn),?,6%,-4%,-15%,15,
O=C(CNC(=O)C(c1ccccc1)c1ccccc1)N/N=C\c1ccc(C(=O)O)cc1,?,-5%,-3%,0%,8,
CC(=O)O[C@]1(C(=O)CO)[C@@H](C)C[C@H]2[C@@H]3CCC4=CC(=O)C=C[C@]4(C)[C@@]3(F)[C@@H](O)C[C@]21C,.,.,.,4%,.,
O=C1CCCC/C1=C\Nc1ccc(O)cc1,?,-9%,-9%,-13%,-9,
CC1(C)Cc2c(c(N3CCOCC3)nc3sc(-c4ccc(C(=O)O)o4)c(N)c23)CO1,?,1%,4%,-8%,12,
O=C(Nc1ccc(OC(F)(F)F)cc1)C(NS(=O)(=O)c1cccc2nsnc12)c1ccccc1 (stereo not drawn),.,.,.,2%,.,
